An excerpt weighted towards active compounds, which were near 17% of everything screened.
TDP1 cell CPT – growth inhibition of DT40 Tdp1-/-;hTDP1 cells with camptothecin (screen for TDP1 inhibitors); 420,000 tested, 12% active; Potency, µM (titrated, usually from 46.2 µM), for the others: top-dose activity change, negative = growth inhibition, hits mostly inhibitors; chicken DT40 Tdp1-/-;hTDP1 cells + 20 nM CPT, ATP luminescence, 48 h; AID 686979; also: % is scaled to controls: 0 for no effect and ±100 for the full control effect; nearly all actives have a fitted effect of over 55% in size
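Chicken DT40 Tdp1-/- cells complemented with human TDP1, 400 cells/well, exposed to compounds plus 20 nM camptothecin for at least 48 h at 37 C; viability read as ATP content by CellTiter-Glo luminescence.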
TGFb SMAD3 inh – inhibitors of TGF-b signaling; HepG2 CAGA-GFP TGF-b/SMAD3 reporter, GFP fluorescence, 18 h; TGF-beta stimulated, 500 pg/mL final; Potency, µM (top dose mostly 46.1 µM), for the others: at the top dose activity, negative = inhibition, actives largely listed as inhibitors; 410,000 tested, 1.2% active; AID 588855; also: % is scaled to controls: 0 for no effect and ±100 for the full control effect; nearly all actives have a fitted effect of over 65% in size
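Using HEPG2 CAGA-GFP reporter cells at 1000 cells/well, we pinned test compounds, stimulated with recombinant TGF-beta (500 pg/mL final) and measured total well GFP after 18 h.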
ATXN2 expr inh – inhibitors of ATXN2 expression; HEK-293 ATXN2-luciferase reporter, luminescence, 24 h; AID 1745845; 360,000 tested, 0.72% active; Potency, µM (titrated, usually from 57 µM), for the others: at the top dose activity change, negative = inhibition, hits mostly inhibitors; also: % is scaled to controls: 0 for no effect and ±100 for the full control effect; nearly all actives have a fitted effect of over 55% in size
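ATXN2-luciferase reporter cells (luciferase flanked by upstream and downstream ATXN2 gene portions) were treated 24 h at 37 °C with compounds at up to 57 uM. SteadyGlo luminescence gave expression; GF-AFC fluorescence gave viability.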
HepG2 tox – kills HepG2 cells in TGF-b inhibitor counter-screen; 410,000 tested, 0.76% active; Potency, µM (series often up to 46.1 µM), for inactives: at the highest dose activity change, negative = cytotoxicity, actives largely listed as cytotoxic; HepG2 CAGA-GFP viability, ATP luminescence, 18 h; AID 588856
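CellTiter-Glo luminescence gave cytotoxicity after 18 hours at 37 degrees C. The cells were HepG2 CAGA-GFP in 1% FBS DMEM, stimulated with 500 pg/mL TGF-beta after compound addition. %Activity was normalised to no-cell wells (complete cell-killing) and DMSO (no toxicity), and curves were fitted and classified.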
DT40 TDP1 no CPT – qHTS for Inhibitors of human tyrosyl-DNA phosphodiesterase 1 (TDP1): qHTS in cells in absence of CPT; AID 686978, 2013; DT40 Tdp1-/- hTDP1 cells, no CPT, ATP luminescence, 48 h; 420,000 tested, 15% active; Potency, µM (series often up to 46.2 µM), without a hit: top-dose activity change, negative = growth inhibition, most hits filed as inhibitors; also: % is scaled to controls: 0 for no effect and ±100 for the full control effect; nearly all actives have a fitted effect of over 55% in size
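A cellular qHTS used chicken DT40 cells lacking endogenous Tdp1 but carrying stably transfected human TDP1. Compounds were applied without camptothecin, and cell growth kinetics were judged by ATP-dependent luminescence after ≥48 hr.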
ATXN viability – cell viability loss in ATXN counter-screen | S2 cells (HEK-293 line with an ATXN2-luciferase reporter) viability, CellTiter-Fluor protease fluorescence, 24 h | 400,000 tested, 0.49% active | Potency, µM (highest dose often 56.7 µM), actives largely listed as cytotoxic; also: nearly all actives have a fitted effect of over 40% in size
The depositor's hits bear a star. Calls follow the shape of the dose curve; as a rule, active = well fitted curve in the direction sought with a large enough effect; inconclusive = small, poorly fitted or top-dose-only effect, or another doubt; inactive = no such curve, though single readings can be large; an effect the other way counts as inactive or inconclusive. Potency is read from the fitted curve at half-maximal effect.

How did Cc1ccc(C(=O)Oc2cccnc2)cc1[N+](=O)[O-] do in these assays?
TDP1 cell CPT: 2.0%; TGFb SMAD3 inh: 3.2%; HepG2 tox: -37.8%; DT40 TDP1 no CPT: -13.1%; ATXN viability: inactive

How did CCCCN(CC)CCNC(=O)C1CCCN(c2ncnc3onc(C)c23)C1 (stereo not given) do in these assays?
TDP1 cell CPT: -26.2%; TGFb SMAD3 inh: -10.1%; ATXN2 expr inh: 0.6%; HepG2 tox: 0.4%; DT40 TDP1 no CPT: -15.6%; ATXN viability: inactive

How did COc1ccc(C2c3c(n(C)c4ccccc34)C(=O)N2CC(=O)Nc2ccc(F)cc2)cc1 (stereo not given) do in these assays?
TDP1 cell CPT: -10.9%; TGFb SMAD3 inh: 0.0%; HepG2 tox: 0.8%; DT40 TDP1 no CPT: -13.6%

Results for O=c1c2sc3nc(N4CCOCC4)c4c(c3c2nnn1Cc1ccccc1)CCCC4 ?
TDP1 cell CPT: 8.2µM*; TGFb SMAD3 inh: -10.8%; ATXN2 expr inh: -0.4%; HepG2 tox: -14.8%; DT40 TDP1 no CPT: inconclusive; ATXN viability: inactive

Results for CCOC(=O)c1sc(Nc2nc3c(OC)cccc3s2)cc1C ?
TDP1 cell CPT: inconclusive; TGFb SMAD3 inh: inconclusive; ATXN2 expr inh: 20.5%; HepG2 tox: -37.8%; DT40 TDP1 no CPT: 16.4µM*; ATXN viability: inactive

Results for CN(C)/C=C1/NC(=S)NC1=O ?
TDP1 cell CPT: -13.6%; TGFb SMAD3 inh: 1.2%; ATXN2 expr inh: -4.5%; HepG2 tox: -2.4%; DT40 TDP1 no CPT: -7.1%; ATXN viability: inactive

How did COc1cccc(-c2nnc(SCC(=O)N3CC(C)CC(C)C3)o2)c1 (stereo not given) do in these assays?
TDP1 cell CPT: inconclusive; TGFb SMAD3 inh: -1.0%; ATXN2 expr inh: -10.6%; HepG2 tox: -23.9%; DT40 TDP1 no CPT: 20.6µM*; ATXN viability: inactive

What do the screens show for `O=C(NC(=S)Nc1cccc(S(=O)(=O)NC2=NCCC2)c1)c1cc(-c2ccco2)nc2ccccc12`?
TDP1 cell CPT: 4.61µM*; TGFb SMAD3 inh: -13.8%; ATXN2 expr inh: -14.4%; HepG2 tox: 2.1%; DT40 TDP1 no CPT: 3.66µM*; ATXN viability: inconclusive

What do the screens show for `CCOc1ccc(S(=O)(=O)NCCC(=O)N2CCN(c3ccccc3O)CC2)cc1`?
TDP1 cell CPT: -23.7%; TGFb SMAD3 inh: 0.0%; ATXN2 expr inh: -0.5%; HepG2 tox: -29.7%; DT40 TDP1 no CPT: -11.2%; ATXN viability: inactive

Results for CC(=O)Oc1oc(-c2ccccc2)nc1/C=N/c1ccccn1 ?
TDP1 cell CPT: 16.4µM*; TGFb SMAD3 inh: -14.9%; ATXN2 expr inh: -9.8%; HepG2 tox: -16.0%; DT40 TDP1 no CPT: 20.6µM*; ATXN viability: inactive

Results for COc1ccc(OC)c(C=NNC(=O)NN=Cc2cc(OC)ccc2OC)c1 ?
TDP1 cell CPT: inconclusive; TGFb SMAD3 inh: -3.2%; HepG2 tox: -7.7%; DT40 TDP1 no CPT: 25.9µM*; ATXN viability: inconclusive

How did Cc1cc(CN2CCCCC2C(=O)Nc2ccc(Oc3cccnc3)cc2)oc1C (stereo not given) do in these assays?
TDP1 cell CPT: inconclusive; TGFb SMAD3 inh: -15.0%; ATXN2 expr inh: 5.8%; HepG2 tox: -3.9%; DT40 TDP1 no CPT: inconclusive; ATXN viability: inactive

Results for COc1ccc(-n2c(-c3ccc(Br)cc3)n[nH]c2=S)cc1 ?
TDP1 cell CPT: inconclusive; TGFb SMAD3 inh: 8.4%; ATXN2 expr inh: -22.6%; HepG2 tox: 22.2%; DT40 TDP1 no CPT: inconclusive; ATXN viability: inactive

How did COCCCNC(=O)c1nn(-c2ccc(C)cc2)nc1CO do in these assays?
TDP1 cell CPT: 3.1%; TGFb SMAD3 inh: 0.0%; HepG2 tox: -18.6%; DT40 TDP1 no CPT: -10.7%

What do the screens show for `COc1ccc(/C=C/C(=O)NCC(=O)N/N=C/c2cc(Br)ccc2OCc2ccccc2)cc1`?
TDP1 cell CPT: inconclusive; TGFb SMAD3 inh: -5.6%; ATXN2 expr inh: -33.2%; HepG2 tox: -29.9%; DT40 TDP1 no CPT: inconclusive; ATXN viability: 15.8µM*

How did Cc1cc(C(=O)COc2ccccc2Cl)c(C)n1-c1ccc2c(c1)OCO2 do in these assays?
TDP1 cell CPT: inconclusive; TGFb SMAD3 inh: -22.8%; ATXN2 expr inh: 179.9%; HepG2 tox: -1.3%; DT40 TDP1 no CPT: 6.51µM*; ATXN viability: inactive

What do the screens show for `COc1ccc(NC(=O)CSc2cn(CC(=O)N3CCCCC3)c3ccccc23)c(OC)c1`?
TDP1 cell CPT: inconclusive; TGFb SMAD3 inh: inconclusive; HepG2 tox: -4.4%; DT40 TDP1 no CPT: inconclusive

Results for O=C(Nc1ccc(F)c(Cl)c1)c1ccccc1NC(=O)C1CCCCC1C(=O)O (stereo not given) ?
TDP1 cell CPT: inconclusive; TGFb SMAD3 inh: 0.9%; ATXN2 expr inh: 39.1%; HepG2 tox: -0.9%; DT40 TDP1 no CPT: inconclusive; ATXN viability: inconclusive

What do the screens show for `COc1ccc(C(C)=O)cc1CSCCC(=O)O`?
TDP1 cell CPT: -11.4%; TGFb SMAD3 inh: 13.9%; ATXN2 expr inh: -7.5%; HepG2 tox: -13.7%; DT40 TDP1 no CPT: -6.9%; ATXN viability: inactive

How did COc1cc(C2c3c(-c4ccccc4O)n[nH]c3C(=O)N2CCO)ccc1OCc1ccccc1 (stereo not given) do in these assays?
TDP1 cell CPT: -28.2%; TGFb SMAD3 inh: -25.4%; HepG2 tox: -18.3%; DT40 TDP1 no CPT: 25.9µM*

Results for COc1ccc(C(C)=O)cc1CN1C(=O)C(Cc2ccccc2)ON=C1c1ncccc1C (stereo not given) ?
TDP1 cell CPT: 20.6µM*; TGFb SMAD3 inh: -11.9%; ATXN2 expr inh: 8.1%; HepG2 tox: 3.3%; DT40 TDP1 no CPT: inconclusive; ATXN viability: inactive

How did CCNC(=O)C1CCCN(C(=O)c2cccc(C(F)(F)F)c2)CC1 (stereo not given) do in these assays?
TDP1 cell CPT: -14.2%; TGFb SMAD3 inh: 1.6%; ATXN2 expr inh: 2.7%; HepG2 tox: -3.4%; DT40 TDP1 no CPT: -17.5%; ATXN viability: inactive

Assay outcomes deposited in PubChem by National Center for Advancing Translational Sciences (NCATS).
